# Results taken from the supplement of paper PMC6124720.
# Counter-ions that a name gives are not always drawn. Unmarked numbers belong to inactive results.
# Test system: Pseudogymnoascus destructans 20631-21
# Experiment: growth activity index (DuctApe, 0 = no growth, 9 = maximal growth) (index 0-9); higher = more fungal growth (less inhibition), active = 0 or less; extreme values may be limits of the assay
# Conditions: temperature: 13 °C, YPD
# [1] = concentration level (1-4, increasing; Biolog proprietary): 1
# [2] = concentration level (1-4, increasing; Biolog proprietary): 2
# [3] = concentration level (1-4, increasing; Biolog proprietary): 3
# [4] = concentration level (1-4, increasing; Biolog proprietary): 4
# 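Note: biolog Phenotype Microarray plates PM21–25, OD595 followed daily over 11 days, growth curves converted to index, mean of two independent experiments.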
Structure (SMILES),growth activity index [1],growth activity index [2],growth activity index [3],growth activity index [4]
N[C@@H]1CONC1=O [D-Cycloserine] (Biolog plate: PM21),4,5,4.25,0 (active)
CN(C)CCC=C1c2ccccc2CCc2ccccc21 [Amitriptyline] (Biolog plate: PM25),0 (active),0 (active),2.67,6.33
O=C([O-])c1ccccc1.[Na+] [Sodium Benzoate] (Biolog plate: PM24),4,5,4.67,4.67
O=C([O-])c1ccccc1O.[Na+] [Sodium Salicylate] (Biolog plate: PM25),4.67,3.33,4,4
Nc1[nH]c(=O)ncc1F [5-Fluorocytosine] (Biolog plate: PM25),5,4,4.33,4
On1ccccc1=S [1-Hydroxypyridine-2-thione (pyrithione)] (Biolog plate: PM21),5.25,4,4.25,2.25
N=C(N)N [Guanidine hydrochloride] (Biolog plate: PM21),5.25,5,0.5,0.25
CN(C)C(=O)/N=N/C(=O)N(C)C [Diamide] (Biolog plate: PM21),5.75,5,0 (active),0 (active)
